Screens from PubChem BioAssay.
Menin-MLL TR inh – displaces Texas Red mutant MLL peptide from human menin; actives 0.23% (n = 270,000); Menin + Texas Red MLL mutant peptide, fluorescence polarization; AID 1768; O00255; Potency, µM (doses to about 61.6 µM), inactives show at the highest dose FP activity change, negative = inhibition, hits mostly inhibitors; active = well fitted inhibition curve with a large enough effect in the polarisation, with a control signal flat, not every such curve was filed as active; inconclusive = small, poorly fitted or top-dose-only effect, or effect the other way, or a change in a side signal; inactive = no such curve, though single readings can be large or run the other way; the % refers to the polarisation; also: potency is read from the fitted curve at half-maximal effect; % of control where 0% means no effect
MBNL1 CUG block – blocks human MBNL1 binding to CUG repeat RNA | actives 0.036% (n = 280,000) | TR-FRET MBNL1-His/biotin-(CUG)12 binding, 665/545 ratio | Potency, µM (top dose mostly 57.5 µM), for inactives: at the highest dose activity change, negative = inhibition, hits mostly inhibitors; active = well fitted inhibition curve with a large enough effect in the signal ratio, with a control signal flat, not every such curve was filed as active; inconclusive = small, poorly fitted or top-dose-only effect, or effect the other way, or a change in a side signal; inactive = no such curve, though single readings can be large or run the other way; the % refers to the signal ratio; also: potency is read from the fitted curve at half-maximal effect; % is scaled to controls: 0 for no effect and ±100 for the full control effect
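Compound titration spanned 92 nM–58 uM against the MBNL1-His/biotin-(CUG)12 complex. After 60 min at room temperature with 5 nM streptavidin-XL665 and 0.055 ng/ul terbium anti-His, ratiometric 665/545 nm emission (Ex 340 nm) normalized to controls.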
Menin MLL FP FL – menin-MLL binding inhibition, fluorescein peptide. 290,000 tested, under 10 active. FP activity change, % at 61.4 µM. Fluorescence polarization, fluorescein-MLL peptide displacement from menin; active = well fitted curve in the direction sought with a large enough effect in the polarisation, not every such curve was filed as active; inconclusive = small, poorly fitted or top-dose-only effect, or effect the other way, or a change in a side signal; inactive = no such curve, though single readings can be large or run the other way; the % refers to the polarisation; also: % of control where 0% means no effect
ASM inhibitor – blocks human secretory acid sphingomyelinase | P17405 | placental ASM, HMU-PC fluorogenic substrate, 60 min | Potency, µM (doses to about 57.5 µM), for the others: at the top dose activity change, negative = inhibition, hits mostly inhibitors | actives 0.006% (n = 340,000) | AID 504937; active = well fitted inhibition curve with a large enough effect; inconclusive = small, poorly fitted or top-dose-only effect; inactive = no such curve, though single readings can be large or run the other way; also: potency is read from the fitted curve at half-maximal effect
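HMU-PC0 cleavage (9 uM final) by human placental ASM, 60 min at 37 °C following 10 min compound exposure at RT; stopped at pH 10, fluorescence Ex 386/Em 447 nm.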
MLL CXXC-DNA inh – MLL CXXC-DNA interaction inhibition | Q03164 | MLL-CXXC / FITC-HOXA9 DNA fluorescence polarization | Potency, µM (top dose mostly 115 µM), for the others: at the highest dose activity change, negative = inhibition, most hits filed as inhibitors | actives 0.037% (n = 290,000) | AID 2662; active = well fitted inhibition curve with a large enough effect in the polarisation, with a control signal flat, not every such curve was filed as active; inconclusive = small, poorly fitted or top-dose-only effect, or effect the other way, or a change in a side signal; inactive = no such curve, though single readings can be large or run the other way; the % refers to the polarisation; also: potency is read from the fitted curve at half-maximal effect
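Steps: dispense CXXC domain solution (7 uM) → pin compounds or unlabeled HOX-A9 DNA control → 5 min ambient → add FLSN-HOX-A9 solution (50 nM) → spin → 30 min ambient → fluorescence polarization. Tris pH 7.5/NaCl/DTT/BSA buffer.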
pAkt inh – blocks phosphorylation of Akt. activity change, % for hits at 50 µM. AID 651550. actives 0.32% (n = 360,000). Neuro2A IGF-stimulated pAkt S473 HTRF, 20 min; active compounds read low; in the data active = activity change below about -80%; inconclusive = mostly about -51% to -80%; also: % is scaled to controls: 0 for no effect and ±100 for the full control effect
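Single-point screen (50 µM final compound) in Neuro2A cells stimulated 20 min with 6 nM IGF at 37 deg C. After lysis, Ser473-phosphorylated Akt read by HTRF (ex 330 nm, em 615/665 nm) as the 665/615 ratio.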
Numbers without * were called inactive; i = inactive; ? = inconclusive; nt = no result shown. Most compounds without a hit are left out; they make up all but 0.45% or so of the library.

SMILES	Menin-MLL TR inh	MBNL1 CUG block	Menin MLL FP FL	ASM inhibitor	MLL CXXC-DNA inh	pAkt inh
CC(=O)Nc1ccc(S(=O)(=O)N2CCC(N3CCCC3)CC2)cc1	nt	-7%	nt	-2%	27%	i
O=C1c2cccnc2C(O)N1Cc1ccc(F)cc1 (stereo not drawn)	-9%	2%	-1	3%	-10%	-95%*
CNC1CCCN(c2c(F)cc3c(=O)c(C(=O)O)cn(C4CC4)c3c2OC)C1 (stereo not drawn)	6%	nt	7	nt	17%	nt
CCOC(=O)c1nnc(-c2ccccc2)nc1Oc1ccc(Cl)cc1	10%	26%	-2	-18%	0%	-119%*
Cc1cc2[nH]c(=O)c(=O)[nH]c2cc1S(=O)(=O)N1CCN(c2cccc(C)c2C)CC1	27%	6%	-2	?	nt	i
COc1ccccc1NS(=O)(=O)c1cc(N=N/C(C(=O)Nc2ccc(Cl)cc2)=C(/C)O)ccc1C	nt	nt	nt	?	nt	i
O=C(O)C[C@@H]1C(=O)O[C@@H]2C(COC(=O)c3cc(O)c(O)c(O)c3)O[C@@H](OC(=O)c3cc(O)c(O)c(O)c3)[C@@H](OC(=O)c3cc(O)c(O)c4c3[C@H]1[C@H](O)C(=O)O4)[C@H]2OC(=O)c1cc(O)c(O)c(O)c1 (stereo partly drawn)	nt	?	12	nt	28µM*	nt
O=c1[nH]c(CN2CCN(c3ccccc3O)CC2)nc2ccccc12	14%	-5%	1	4%	8%	-110%*
CCOc1ccc(C(=O)Nc2nnc(C3=COCCO3)o2)cc1	nt	-6%	nt	-3%	-3%	i
C=CCc1c(C)nc2c(C)cccc2c1SC(=N)N	nt	?	-1	-4%	1%	i
COc1cc(C(=S)N2CCOCC2)cc(OC)c1OS(=O)(=O)c1ccc(C)cc1	0%	-10%	4	-3%	2%	i
CCN(CC)CCCN1C(=O)C(O)=C(C(=O)c2cc3ccccc3o2)C1c1ccccn1 (stereo not drawn)	-1%	90%	4	-1%	17%	-95%*
CSc1c(-c2ccccc2)nc2ccccc2c1C(=O)O	3%	-5%	4	2%	6%	i
Cc1cccc(-n2ncc3c(NCCCN4CCCC4=O)ncnc32)c1	-4%	-5%	-2	-1%	-4%	-106%*
Cc1[nH]c2ccccc2c1C(=O)CN1CCCCC1CCO (stereo not drawn)	1%	-1%	2	0%	14%	-109%*
O=C(c1ccc(COCC(F)(F)F)o1)N1CCCCCC1	-15%	-1%	4	-1%	-1%	i
Cc1nonc1NC(=O)CSc1nc2cc(Cl)ccc2c2c1CCCC2	8%	-2%	6	-4%	3%	-94%*
COc1cccc2cc(C(=O)C3=C(O)C(=O)N(CCCN(C)C)C3c3ccncc3)oc12 (stereo not drawn)	-3%	18%	2	nt	11%	nt
COc1ccc(-c2csc(NC(=O)CSc3nnnn3C)n2)cc1OC	nt	nt	nt	-3%	nt	i
Oc1ccc(/C=N/Nc2cc(N3CCCC3)nc(N3CCCC3)n2)cc1O	2%	nt	2	-6%	11%	i
CNc1cc(CSC)nc(SCc2ccc(Cl)c(Cl)c2)n1	11%	-10%	2	-14%	8%	i
CNC(=O)CSc1nnc(-c2ccncc2)n1Cc1ccccc1	-17%	-9%	0	6%	1%	-112%*
N#C/C(=C(/O)c1ccc(-c2cccc([N+](=O)[O-])c2)o1)c1nc2ccccc2s1	?	4%	?	-10%	-8%	i
CCOC(=O)CN(C(=O)Cn1nnc2ccccc21)C(C(=O)NCCOC)c1ccccc1C (stereo not drawn)	3%	-10%	2	6%	0%	i
O=C(Cc1n[nH]c(=O)c2ccccc12)Nc1ccc(-c2nnc3n2CCCCC3)cc1	-1%	-2%	5	1%	7%	-110%*
CCC(CNc1cc(OC)cc2cccnc12)NC1CCCCC1 (stereo not drawn)	35µM*	?	?	3%	?	i
O=C(c1ccc(Cl)c(Cl)c1)c1cnc(Nc2ccccc2)s1	22µM*	-14%	2	25%	7%	i
